outcome, Potency and max activation data for nine molecules are collected here from PubChem BioAssay (Tox21).

Assay [1] addresses Thyrotropin receptor (Homo sapiens) (UniProt P16473). Kind of assay: qHTS assay to identify small molecule antagonists of the thyroid stimulating hormone receptor (TSHR) signaling pathway (AID 1259385; calls by dose curve; also: nearly all actives have a fitted effect of over 20% in size). In outline:
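TSHR-HEK293 cells were plated and held 18 h at 37C/5% CO2, then given compound plus Ro20-1724 and stimulated with TSH at 1.5 ng/mL final. After 30 min at room temperature, cAMP was detected with cAMP-d2/anti-cAMP-cryptate (1 h) by fluorescence.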

A short description of assay [2]: qHTS assay to identify small molecule agonists of the estrogen receptor alpha (ER-alpha) signaling pathway in the presence of an antagonist - cell viability counter screen (AID 1259386).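 Also: cells exposed to compounds for 22 h at 37 °C before the viability read; nearly all actives have a fitted effect of over 30% in size.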 Also: potency is read from the fitted curve at half-maximal effect. An outline of the steps:
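Viability counter screen using VM7Luc4E2 (full-length ER-alpha, four ERE-luciferase). The cells were treated with compounds alongside ICI-182,780 10.0nM for 22hr, and live-cell protease fluorescence was quantified with CellTiter-Fluor.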

The target in assay [3] is Progesterone receptor (Homo sapiens) (UniProt P06401). Kind of assay: qHTS assay to identify small molecule agonists of the progesterone receptor (PR) signaling pathway (AID 1346784; calls by dose curve; also: nearly all actives have a fitted effect of over 30% in size). An outline of the steps:
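PR-UAS-bla HEK 293T cells carrying a UAS-driven beta-lactamase reporter were seeded in medium with 2% charcoal-stripped FBS, preincubated 6 hr at 37C, then exposed to compounds in DMSO for 16 hr; agonism was read by LiveBLAzer B/G FRET fluorescence.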
A general note: qHTS replaces the single test concentration by a dilution series.

For assay [4] the target is unchanged. Kind of assay: qHTS assay to identify small molecule antagonists of the progesterone receptor (PR) signaling pathway (AID 1346795; active = well fitted inhibition curve with a large enough effect in the signal ratio in the repeat runs, not every such curve was filed as active; the % refers to the signal ratio). An outline of the steps: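 PR-UAS-bla HEK293T cells carrying a UAS-driven beta-lactamase reporter were plated in medium with 2% charcoal-stripped FBS and rested 6 hr at 37C. Compounds were added with 1 nM R5020 (final) for 16 hr, then FRET substrate loaded 2 hr at room temperature.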

Assay [5] is described as follows: qHTS assay to identify small molecule antagonists of the progesterone receptor (PR) signaling pathway - cell viability counter screen (AID 1346798). Also: series mostly up to about 92 µM; nearly all actives have a fitted effect of over 50% in size. An outline of the steps:
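PR-UAS-bla HEK293T cells in medium with 2% charcoal-stripped FBS were treated with compounds plus R5020 for 16 hr at 37C. Cell viability was then read by CellTiter-Glo luminescence after 30 min at room temperature in the same wells.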

The nature of assay [6]: qHTS assay to identify small molecule agonists of the progesterone receptor (PR) signaling pathway - cell viability counter screen (AID 1346799; calls by dose curve; also: nearly all actives have a fitted effect of over 45% in size). An outline of the steps:
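PR-UAS-bla HEK293T cells, 3,000 per well in medium with 2% charcoal-stripped FBS, were preincubated 6 hr at 37C, then exposed to compounds for 16 hr; viability was read as CellTiter-Glo luminescence after 30 min at room temperature.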

The nature of assay [7]: qHTS assay to identify small molecule antagonists of the TGF-beta/Smad signaling pathway - cell viability counter screen (AID 1346824). Also: nearly all actives have a fitted effect of over 50% in size. In outline:
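SBE-bla HEK 293T cells were plated overnight at 37 C, then given compounds in DMSO plus TGF-beta1 (added as 0.25 ng/mL solution) for 5 hr. After the bla read, CellTiter-Glo was added to the same wells and luminescence read after 30 min at room temperature.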

The nature of assay [8]: qHTS assay to identify small molecule agonists of the TGF-beta/Smad signaling pathway (AID 1346859; active = well fitted activation curve with a large enough effect in the signal ratio in the repeat runs, not every such curve was filed as active; the % refers to the signal ratio; also: series mostly up to about 77 µM). In outline: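 HEK 293T cells stably carrying a beta-lactamase reporter driven by the Smad binding element were seeded overnight, exposed to DMSO-dissolved compounds for 5 hr at 37 C, 5% CO2, then loaded with FRET substrate for 2 hr at room temperature.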
Assay [9] has as its target Thyrotropin-releasing hormone receptor (Homo sapiens) (UniProt P34981). Put plainly: qHTS assay to identify small molecule antagonists of the thyrotropin-releasing hormone receptor (TRHR) signaling pathway (AID 1346877; active = well fitted inhibition curve with a large enough effect in the repeat runs, not every such curve was filed as active; also: series mostly up to about 51 µM). In outline: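 Following an 18 h incubation at 37 °C and a 2 h calcium dye load, TRHR-HEK293 cells were exposed to compound (5 min, room temperature) and challenged with TRH, 1 nM final.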

Assay [10] has the same target. Put plainly: qHTS assay to identify small molecule agonists of the thyrotropin-releasing hormone receptor (TRHR) signaling pathway (AID 1346891; calls by dose curve; also: series mostly up to about 58 µM). In outline:
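TRHR-expressing HEK293 cells were plated 18 h at 37 °C/5% CO2, loaded with calcium dye 2 h at 37 °C, then given compound in DMSO; fluorescence was read kinetically for 3 min at 1 s intervals.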

Assay [11] is described as follows: Human pregnane X receptor (PXR) small molecule agonists, qHTS cell viability counter screen (AID 1346977). Also: nearly all actives have a fitted effect of over 50% in size. Also: potency is read from the fitted curve at half-maximal effect. In outline: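 PXR-Luc HepG2 cells in medium with 5% charcoal-stripped FBS were pre-incubated 5hr, then exposed to compounds for 24hr at 37C. Viability was read in the same wells by CellTiter-Fluor fluorescence, reagent added after 23hr with a 1hr incubation.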

Assay [12] in a line: Caspase-3/7 induction in HepG2 cells by small molecules, qHTS assay (AID 1346978). Also: nearly all actives have a fitted effect of over 15% in size. An outline of the steps: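 Wild-type HepG2 cells (2,000/well) were settled 5 h at 37 C, 5% CO2, then exposed to compounds in DMSO for 17 h. Caspase-3/7 activity was read by luminescence 30 min after adding Caspase-Glo 3/7 reagent at room temperature.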
The nature of assay [13]: Caspase-3/7 induction in CHO-K1 cells by small molecules, qHTS assay (AID 1346980). Also: nearly all actives have a fitted effect of over 15% in size. An outline of the steps: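 Wild-type cells were seeded at 1,500 per well and settled 5 hr at 37 C, 5% CO2, then exposed to DMSO-dissolved compounds for 17 hr. Caspase-Glo 3/7 reagent was added, and luminescence was read after 30min at room temperature.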
Assay [14] can be described thus: Caspase-3/7 induction in HepG2 cells by small molecules, qHTS cell viability counter screen (AID 1346981). Also: nearly all actives have a fitted effect of over 30% in size. Also: potency is read from the fitted curve at half-maximal effect. An outline of the steps:
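Viability determined by CellTiter-Fluor fluorescence in HepG2 wells also used for the luminescent Caspase-Glo 3/7 read. Compounds were present for 16 hr at 37 C, 5% CO2 before reagent addition.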

Assay [15] is described as follows: qHTS assay to identify small molecule agonists of the TGF-beta/Smad signaling pathway - cell viability counter screen (AID 1346829). Also: top concentration of the series differs between compounds; nearly all actives have a fitted effect of over 45% in size. In outline:
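Here the cytotoxicity of library compounds is measured in SBE-bla HEK 293T cells treated for 5 hr, using CellTiter-Glo added to wells already read for the beta-lactamase reporter.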

The target in assay [16] is Nuclear receptor subfamily 1 group I member 2 (Rattus norvegicus) (UniProt Q9R1A7). Kind of assay: Rat pregnane X receptor (rPXR) activation by small molecules, qHTS assay (AID 1346983). Also: nearly all actives have a fitted effect of over 20% in size. To be noted: rPXR luciferase reporter cells, One-Glo luminescence, 24 h; stronger effect = higher value. In outline: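 Cell-based rPXR luciferase reporter assay, 2,000 cells per well, rested 5hr at 37 C before compound addition in DMSO, then 24 hr at 37 C. One-Glo reagent was added and luminescence read after 30 min at room temperature.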
Nuclear receptor subfamily 1 group I member 2 (Rattus norvegicus), sequence (Q9R1A7 whole entry, looked up): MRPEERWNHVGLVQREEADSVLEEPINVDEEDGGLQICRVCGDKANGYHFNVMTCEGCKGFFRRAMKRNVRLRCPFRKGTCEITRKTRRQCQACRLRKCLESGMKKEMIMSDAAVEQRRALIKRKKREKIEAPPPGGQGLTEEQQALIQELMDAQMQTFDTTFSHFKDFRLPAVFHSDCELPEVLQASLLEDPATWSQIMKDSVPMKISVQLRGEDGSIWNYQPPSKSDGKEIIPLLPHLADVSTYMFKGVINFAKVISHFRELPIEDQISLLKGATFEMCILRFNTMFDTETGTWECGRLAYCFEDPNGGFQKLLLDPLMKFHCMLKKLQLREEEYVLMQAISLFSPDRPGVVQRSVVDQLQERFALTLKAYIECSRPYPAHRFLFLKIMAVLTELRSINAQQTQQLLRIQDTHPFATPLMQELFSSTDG

Assay [17] deals with Nuclear receptor subfamily 1 group I member 2 (Homo sapiens) (UniProt O75469). Put plainly: CYP3A4 induction through human pregnane X receptor (PXR) by small molecules, qHTS assay (AID 1346984). Also: nearly all actives have a fitted effect of over 40% in size. An outline of the steps:
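Readings come from a luciferase reporter: DPX-2 cells, which are HepG2 cotransfected with PXR and a CYP3A4-promoter construct, were exposed to test compounds for 24 h at 37C before One-Glo detection.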

Assay [18] has the same target. Kind of assay: Human pregnane X receptor (PXR) activation by small molecules, qHTS assay (AID 1346985). Also: nearly all actives have a fitted effect of over 40% in size. In outline: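 DPX-2 cells (HepG2 co-transfected with a PXR response element and a CYP3A4-promoter luciferase construct) were seeded at 2,000 per well, rested 5 hr at 37C, then exposed to DMSO-dissolved compounds for 24 hr. Activation was read as luciferase luminescence.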

Assay [19] is described as follows: Caspase-3/7 induction in CHO-K1 cells by small molecules, qHTS cell viability counter screen (AID 1346979). Also: nearly all actives have a fitted effect of over 35% in size. Also: potency is read from the fitted curve at half-maximal effect. In outline: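 Wild-type CHO-K1 cells were seeded at 1,500 per well, rested 5hr at 37 C, then exposed to compounds in DMSO. After 16hr, CellTiter-Fluor reagent was added and fluorescence read 1hr later as the viability measure.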
Assay [20] deals with Nuclear receptor subfamily 1 group I member 2 (Homo sapiens) (UniProt O75469). Put plainly: Human pregnane X receptor (PXR) small molecule agonists, qHTS assay (AID 1346982). Also: nearly all actives have a fitted effect of over 35% in size. In outline:
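Compound-induced hPXR transactivation of a CYP3A4 luciferase reporter was scored in HepG2 PXR-Luc cells over 24 hr at 37 C, 5% CO2, by luminescence.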

The structures appear in SMILES notation. Where “and” joins values, the source holds several entries; their conditions need not be identical. Identical values can stand only once. Unmarked numbers belong to inactive results. Results filed as inconclusive are left out. Calls of active or inactive are those of the source. Unless noted, calls follow the shape of the dose curve; as a rule, active = well fitted curve in the direction sought with a large enough effect in the repeat runs; inconclusive = weak or mixed curves; inactive = no such curve, though single readings can be large; an effect the other way counts as inactive or inconclusive.
% is scaled to controls: 0 for no effect and ±100 for the full control effect.

Thyrotropin-releasing hormone receptor (Homo sapiens), sequence (P34981 whole entry, looked up): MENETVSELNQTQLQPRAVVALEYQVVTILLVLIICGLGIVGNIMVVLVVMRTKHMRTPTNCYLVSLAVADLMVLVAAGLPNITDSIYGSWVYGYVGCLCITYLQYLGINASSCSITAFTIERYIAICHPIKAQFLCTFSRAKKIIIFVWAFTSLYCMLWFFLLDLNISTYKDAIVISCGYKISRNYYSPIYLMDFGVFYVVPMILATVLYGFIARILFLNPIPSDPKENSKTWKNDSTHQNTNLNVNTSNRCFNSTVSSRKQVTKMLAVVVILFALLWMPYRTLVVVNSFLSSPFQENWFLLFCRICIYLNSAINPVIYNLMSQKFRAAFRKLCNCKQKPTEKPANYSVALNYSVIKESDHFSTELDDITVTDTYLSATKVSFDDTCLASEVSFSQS
Progesterone receptor (Homo sapiens), sequence (P06401 whole entry, looked up): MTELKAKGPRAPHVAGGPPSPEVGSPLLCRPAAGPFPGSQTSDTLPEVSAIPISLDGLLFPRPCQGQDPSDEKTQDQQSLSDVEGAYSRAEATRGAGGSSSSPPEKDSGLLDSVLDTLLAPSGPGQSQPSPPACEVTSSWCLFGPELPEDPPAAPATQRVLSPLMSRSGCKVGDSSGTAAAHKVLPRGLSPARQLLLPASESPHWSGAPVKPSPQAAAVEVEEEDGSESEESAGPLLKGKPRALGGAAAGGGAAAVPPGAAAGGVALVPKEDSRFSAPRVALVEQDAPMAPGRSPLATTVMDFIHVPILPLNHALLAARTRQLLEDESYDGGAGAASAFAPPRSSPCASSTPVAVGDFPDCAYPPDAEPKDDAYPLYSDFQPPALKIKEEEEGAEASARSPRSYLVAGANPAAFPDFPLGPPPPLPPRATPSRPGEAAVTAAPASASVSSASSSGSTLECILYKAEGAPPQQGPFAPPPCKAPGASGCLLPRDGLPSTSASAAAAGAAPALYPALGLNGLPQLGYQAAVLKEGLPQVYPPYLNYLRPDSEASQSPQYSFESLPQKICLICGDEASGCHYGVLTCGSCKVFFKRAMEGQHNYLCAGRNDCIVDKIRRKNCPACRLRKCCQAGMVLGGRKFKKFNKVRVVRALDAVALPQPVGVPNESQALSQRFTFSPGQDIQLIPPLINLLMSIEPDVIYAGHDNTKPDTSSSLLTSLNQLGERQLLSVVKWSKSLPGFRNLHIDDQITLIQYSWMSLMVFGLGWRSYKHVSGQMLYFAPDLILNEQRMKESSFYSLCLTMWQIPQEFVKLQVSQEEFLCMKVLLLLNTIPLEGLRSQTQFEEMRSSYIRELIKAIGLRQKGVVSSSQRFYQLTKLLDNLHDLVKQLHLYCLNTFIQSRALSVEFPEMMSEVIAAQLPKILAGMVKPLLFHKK
Thyrotropin receptor (Homo sapiens), sequence (P16473 whole entry, looked up): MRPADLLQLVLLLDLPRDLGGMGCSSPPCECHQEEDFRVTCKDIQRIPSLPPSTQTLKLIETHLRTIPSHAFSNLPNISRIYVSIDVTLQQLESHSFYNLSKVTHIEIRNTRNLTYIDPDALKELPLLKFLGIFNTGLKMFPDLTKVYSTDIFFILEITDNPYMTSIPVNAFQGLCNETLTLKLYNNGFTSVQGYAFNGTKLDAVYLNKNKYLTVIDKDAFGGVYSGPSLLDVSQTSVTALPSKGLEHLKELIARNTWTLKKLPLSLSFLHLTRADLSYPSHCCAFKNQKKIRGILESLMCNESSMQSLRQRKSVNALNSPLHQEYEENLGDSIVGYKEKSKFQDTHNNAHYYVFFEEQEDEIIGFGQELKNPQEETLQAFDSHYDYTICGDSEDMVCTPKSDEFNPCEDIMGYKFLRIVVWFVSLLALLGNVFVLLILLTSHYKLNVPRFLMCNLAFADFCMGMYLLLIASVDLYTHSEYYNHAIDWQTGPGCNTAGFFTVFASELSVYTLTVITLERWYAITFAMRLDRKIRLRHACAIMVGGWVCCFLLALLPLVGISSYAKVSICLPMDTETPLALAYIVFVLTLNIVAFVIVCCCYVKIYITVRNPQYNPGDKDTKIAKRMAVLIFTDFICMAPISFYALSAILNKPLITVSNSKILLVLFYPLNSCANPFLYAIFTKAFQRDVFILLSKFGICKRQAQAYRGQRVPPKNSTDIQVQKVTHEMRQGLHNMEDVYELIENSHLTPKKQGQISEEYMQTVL
Nuclear receptor subfamily 1 group I member 2 (Homo sapiens), sequence (O75469 whole entry, looked up): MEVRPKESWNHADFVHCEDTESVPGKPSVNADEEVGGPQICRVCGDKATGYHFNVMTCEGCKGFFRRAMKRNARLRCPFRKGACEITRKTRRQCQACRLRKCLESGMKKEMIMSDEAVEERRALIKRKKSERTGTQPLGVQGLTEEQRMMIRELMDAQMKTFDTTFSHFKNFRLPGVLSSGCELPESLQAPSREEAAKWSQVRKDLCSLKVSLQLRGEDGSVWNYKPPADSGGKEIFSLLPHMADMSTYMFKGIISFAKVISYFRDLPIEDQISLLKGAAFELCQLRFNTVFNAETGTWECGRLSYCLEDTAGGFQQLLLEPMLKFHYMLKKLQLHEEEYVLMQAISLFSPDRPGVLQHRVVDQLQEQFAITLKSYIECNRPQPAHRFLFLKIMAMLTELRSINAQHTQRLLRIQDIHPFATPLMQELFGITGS

Consider `O=C(O)CCCCCCCC(=O)O`, for which the molecule was called inactive in assay [1], in [4], in [7], in assay [8], in assay [9] and in assay [10]. In addition, the result in [13] was inactive. Also, the Potency result in assay [2], in assay [3], in assay [5], in assay [6], in assay [11] and in assay [12] was “inactive” in each case. Also, the Potency entry in assay [14] is “inactive”.
As to `O=C(O)c1cc(N=Nc2ccc(S(=O)(=O)Nc3ccccn3)cc2)ccc1O`, the molecule was classed as inactive in [1], in assay [4], in [7], in assay [8], in assay [13] and in assay [17]. For the same molecule, the Potency was 61.3 µM (active) and 30.6 µM (active) and 29.8 µM (active) in assay [2]; 39.8 µM (active) in assay [11]; 27.4 µM (active) and 48.6 µM (active) and 23.7 µM (active) in assay [14]. For the same molecule, the Potency entry in [3], in assay [5], in [6], in assay [15], in assay [12] and in [18] was “inactive” throughout. Besides, the max activation in assay [16] is -4.4%.
Consider `O=C1CN(/N=C/c2ccc([N+](=O)[O-])o2)C(=O)N1`, for which the molecule was classed as inactive in assay [1], in [4], in assay [7], in assay [8], in assay [9] and in [10]. For the same molecule, the result in assay [13] and in assay [17] was inactive. Moreover, the Potency in [2] was 30.5 µM (active) and 54.5 µM (active) and 18.8 µM (active); in [11] it was 27.2 µM (active) and 68.6 µM (active) and 26.6 µM (active); in assay [19] it was 60.9 µM (active) and 68.6 µM (active) and 33.5 µM (active); in assay [14] it was 48.4 µM (active) and 61.1 µM (active) and 29.8 µM (active). Moreover, the Potency result in [3], in [5], in assay [6], in [12] and in [18] was “inactive” throughout. Moreover, the max activation in [16] was -5.45%.
`Cc1ccc(O)cc1`: the call in assay [1], in assay [4], in assay [7], in [8], in assay [9] and in assay [10] was inactive. The call in assay [13] was inactive. For the same molecule, the Potency result in [2], in assay [3], in assay [5], in assay [6], in assay [15] and in assay [12] was “inactive” in each case. For the same molecule, the Potency entry in assay [14] is “inactive”.
`O=C(O)c1cccnc1`: the result in assay [1], in assay [4], in assay [7], in assay [8], in [9] and in [10] was inactive. Further, in assay [13], the result was inactive. For the same molecule, the Potency result in assay [2], in assay [3], in assay [5], in [6], in [15] and in assay [11] was “inactive” each time. For the same molecule, the Potency result in assay [12], in assay [19] and in [14] was “inactive” throughout.
In the case of `Cc1noc(NS(=O)(=O)c2ccc(N)cc2)c1C`, the call in [1], in [4], in assay [8], in assay [9], in assay [10] and in assay [13] was inactive. Moreover, the Potency entry in [2], in assay [5], in [6], in assay [15], in assay [11] and in [12] was “inactive” throughout. Also, in assay [14], the Potency entry was “inactive”.
Turning to `CC(=O)Nc1nnc(S(N)(=O)=O)s1`, the result in [1], in assay [4], in assay [7], in assay [8], in assay [9] and in assay [10] was inactive. The outcome in assay [13] was inactive. Besides, the Potency result in assay [2], in [5], in assay [6], in assay [11], in assay [12] and in assay [14] was “inactive” throughout. In [20], the Potency result was “inactive”.
With `NNC(=O)c1ccncc1`, the outcome in [1], in [4], in assay [7], in assay [8] and in [13] was inactive. Moreover, the Potency entry in assay [2], in assay [5], in assay [6], in assay [11], in assay [12] and in assay [19] was “inactive” in each case. Also, the Potency result in assay [14] was “inactive”.
Take `Nc1ccc(S(=O)(=O)Nc2nccs2)cc1`: the result in [1], in assay [4], in assay [7], in assay [8] and in assay [13] was inactive. Moreover, the Potency result in [2], in assay [5], in [6], in [11], in assay [12] and in assay [14] was “inactive” each time. Besides, the Potency result in [20] is “inactive”.
